According to article PMC11006913:

target: CRX (Homo sapiens, UniProt O43186 26-111, E42D); experiment: PBM; 200 nM protein, PBS; details: dsDNA, one strand shown
Sequence (O43186 26-111 E42D): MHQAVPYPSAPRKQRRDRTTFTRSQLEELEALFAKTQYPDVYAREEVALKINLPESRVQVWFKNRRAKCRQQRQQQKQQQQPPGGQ

| Sequence | binding signal |
| --- | --- |
| GAAATCCA | 10.4 upbm affinity estimate (log intensity, higher = more binding, comparable within an allelic series) |
| CGGGTCAC | 8.08 upbm affinity estimate (log intensity, higher = more binding, comparable within an allelic series) |
| TAATCCAA | 13 upbm affinity estimate (log intensity, higher = more binding, comparable within an allelic series) |
| ACACGCCC | 8.24 upbm affinity estimate (log intensity, higher = more binding, comparable within an allelic series) |
| AGCACCAG | 8.39 upbm affinity estimate (log intensity, higher = more binding, comparable within an allelic series) |
| ACACTACC | 8.19 upbm affinity estimate (log intensity, higher = more binding, comparable within an allelic series) |
| ACTGCAGT | 8.32 upbm affinity estimate (log intensity, higher = more binding, comparable within an allelic series) |
| AGTGCACG | 8.27 upbm affinity estimate (log intensity, higher = more binding, comparable within an allelic series) |
| TAAGATTA | 12.6 upbm affinity estimate (log intensity, higher = more binding, comparable within an allelic series) |
| GGGCGCAC | 7.93 upbm affinity estimate (log intensity, higher = more binding, comparable within an allelic series) |
| GGTCGAAC | 8.11 upbm affinity estimate (log intensity, higher = more binding, comparable within an allelic series) |
| AATCACTA | 10.2 upbm affinity estimate (log intensity, higher = more binding, comparable within an allelic series) |
| ACTAATCT | 13.1 upbm affinity estimate (log intensity, higher = more binding, comparable within an allelic series) |
| GCCTGACA | 8.43 upbm affinity estimate (log intensity, higher = more binding, comparable within an allelic series) |
| CCGAACCG | 8.3 upbm affinity estimate (log intensity, higher = more binding, comparable within an allelic series) |
| CTGGTCGA | 8.35 upbm affinity estimate (log intensity, higher = more binding, comparable within an allelic series) |
| GTTTAAAA | 9.79 upbm affinity estimate (log intensity, higher = more binding, comparable within an allelic series) |
| ACCAGTCG | 8.43 upbm affinity estimate (log intensity, higher = more binding, comparable within an allelic series) |
| GGGAGACA | 8.2 upbm affinity estimate (log intensity, higher = more binding, comparable within an allelic series) |
| AGAAGGAG | 8.28 upbm affinity estimate (log intensity, higher = more binding, comparable within an allelic series) |

target: CRX (Homo sapiens, UniProt O43186 26-111, R41L); experiment: PBM; 200 nM protein, PBS; details: dsDNA, one strand shown
Sequence (O43186 26-111 R41L): as the sequence (O43186 26-111 E42D) above, with R16L, D17E counted along it

| Sequence | binding signal |
| --- | --- |
| AATAATCT | 12.6 upbm affinity estimate (log intensity, higher = more binding, comparable within an allelic series) |
| ACCCAGTG | 8.13 upbm affinity estimate (log intensity, higher = more binding, comparable within an allelic series) |
| AGAGAGAC | 8.33 upbm affinity estimate (log intensity, higher = more binding, comparable within an allelic series) |
| CCAGTGCA | 8.38 upbm affinity estimate (log intensity, higher = more binding, comparable within an allelic series) |
| GAAGTTCC | 8.28 upbm affinity estimate (log intensity, higher = more binding, comparable within an allelic series) |
| AGAATCCC | 10.1 upbm affinity estimate (log intensity, higher = more binding, comparable within an allelic series) |
| CACGGCGA | 8.27 upbm affinity estimate (log intensity, higher = more binding, comparable within an allelic series) |
| GGCGTCCC | 8.1 upbm affinity estimate (log intensity, higher = more binding, comparable within an allelic series) |
| AGATTATA | 12.8 upbm affinity estimate (log intensity, higher = more binding, comparable within an allelic series) |
| AATCTCCC | 10.6 upbm affinity estimate (log intensity, higher = more binding, comparable within an allelic series) |
| AAGGGTGG | 8.33 upbm affinity estimate (log intensity, higher = more binding, comparable within an allelic series) |
| AAGTATAA | 10.2 upbm affinity estimate (log intensity, higher = more binding, comparable within an allelic series) |
| CACCAGGC | 8.39 upbm affinity estimate (log intensity, higher = more binding, comparable within an allelic series) |
| GCTATTTA | 10 upbm affinity estimate (log intensity, higher = more binding, comparable within an allelic series) |
| GCAGATCA | 9.94 upbm affinity estimate (log intensity, higher = more binding, comparable within an allelic series) |
| GGAGACCC | 8.36 upbm affinity estimate (log intensity, higher = more binding, comparable within an allelic series) |
| CGCGGCAG | 8.17 upbm affinity estimate (log intensity, higher = more binding, comparable within an allelic series) |
| ATTTAAGA | 10.4 upbm affinity estimate (log intensity, higher = more binding, comparable within an allelic series) |
| ACAGGCAC | 8.23 upbm affinity estimate (log intensity, higher = more binding, comparable within an allelic series) |
| AGTGTGTC | 8.38 upbm affinity estimate (log intensity, higher = more binding, comparable within an allelic series) |

| Sequence | binding signal |
| --- | --- |
| GAAATCCA | 10.6 upbm affinity estimate (log intensity, higher = more binding, comparable within an allelic series) |
| CGGGTCAC | 8.09 upbm affinity estimate (log intensity, higher = more binding, comparable within an allelic series) |
| TAATCCAA | 12.8 upbm affinity estimate (log intensity, higher = more binding, comparable within an allelic series) |
| ACACGCCC | 8.26 upbm affinity estimate (log intensity, higher = more binding, comparable within an allelic series) |
| AGCACCAG | 8.39 upbm affinity estimate (log intensity, higher = more binding, comparable within an allelic series) |
| ACACTACC | 8.34 upbm affinity estimate (log intensity, higher = more binding, comparable within an allelic series) |
| ACTGCAGT | 8.4 upbm affinity estimate (log intensity, higher = more binding, comparable within an allelic series) |
| AGTGCACG | 8.23 upbm affinity estimate (log intensity, higher = more binding, comparable within an allelic series) |
| TAAGATTA | 12.4 upbm affinity estimate (log intensity, higher = more binding, comparable within an allelic series) |
| GGGCGCAC | 7.95 upbm affinity estimate (log intensity, higher = more binding, comparable within an allelic series) |
| GGTCGAAC | 8.1 upbm affinity estimate (log intensity, higher = more binding, comparable within an allelic series) |
| AATCACTA | 9.96 upbm affinity estimate (log intensity, higher = more binding, comparable within an allelic series) |
| ACTAATCT | 12.7 upbm affinity estimate (log intensity, higher = more binding, comparable within an allelic series) |
| GCCTGACA | 8.39 upbm affinity estimate (log intensity, higher = more binding, comparable within an allelic series) |
| CCGAACCG | 8.28 upbm affinity estimate (log intensity, higher = more binding, comparable within an allelic series) |
| CTGGTCGA | 8.29 upbm affinity estimate (log intensity, higher = more binding, comparable within an allelic series) |
| GTTTAAAA | 9.59 upbm affinity estimate (log intensity, higher = more binding, comparable within an allelic series) |
| ACCAGTCG | 8.32 upbm affinity estimate (log intensity, higher = more binding, comparable within an allelic series) |
| GGGAGACA | 8.26 upbm affinity estimate (log intensity, higher = more binding, comparable within an allelic series) |
| AGAAGGAG | 8.25 upbm affinity estimate (log intensity, higher = more binding, comparable within an allelic series) |
